Screening results: PubChem BioAssay, several laboratories
A selection: hits, their analogues and other compounds. The true share with any hit is near 3.3%.
GAA850 FXN act – frataxin GAA850 promoter activation; HEK293 lucGAA850 FXN promoter luciferase reporter, 24 h; percent of 10 µM SAHA response; activation, % at 6 µM; 0.56% of 360,000 active;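 active means activation above the average of all compounds screened plus 3 SD, cutoff fixed separately per campaign, cut at about 7.5% in these data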
Wnt bcat act – activators of Wnt/beta-catenin signaling. Wnt/beta-catenin reporter cell assay, activator, plate reader. activation, % at 9.35 µM. 1.2% of 300,000 active; in the data active means activation above about 30%, passing the limit was not always enough; inconclusive means no clear call, values can overlap the other calls
Statin myotox sup – suppressors of simvastatin-induced myotoxicity in C2C12 myotubes. ATP luminescence, 48 h; scaled: DMSO 0, geranylgeraniol control 100. rescue of ATP level, % at 7.49 µM. 0.78% of 330,000 active;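 active means mean ATP rescue above about 67%, or every replicate alone reaching that limit, limit read from the data, passing the limit was not always enough; inconclusive means no clear call, values can overlap the other calls; inactive means mean under the limit and some replicate under it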;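 further: myotubes were challenged with 10 µM simvastatin during compound exposure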
esBAF inh – blocks esBAF chromatin remodeling in mouse ES cells; reporter increase, % at 12.5 µM; 2% of 350,000 active; Bmi1-luciferase knock-in reporter, 24 h; 100% = twice the neutral-well signal; AID 602393; in the data active means activation above about 40%; inconclusive means no clear call, values can overlap the other calls;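 further: a rise in the Bmi1 reporter signal indicates esBAF inhibition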
MITF act – MITF TRPM1 promoter activation in melanoma cells. activation, % at 12.5 µM. 0.75% of 300,000 active. SK-MEL-5 TRPM1-promoter luciferase, 24 h; % of positive control, neutral wells = 0. AID 588334;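 active means mean activation of at least 80% with every replicate also reaching 80%; inconclusive means mean reaches 80% but some replicate falls short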
Large screens that a line does not name were inactive.

O=C(NCC[C@@H]1CC[C@@H](NS(=O)(=O)c2cccc(F)c2)[C@@H](CO)O1)Nc1cc(F)ccc1F	none (no result: GAA850 FXN act, Wnt bcat act, MITF act)
COc1ccc(OCc2cc(C(=O)N3CCCCCC3)no2)c(Cl)c1	MITF act inconclusive (no result: Statin myotox sup, esBAF inh)
CCC1=NN(C(=O)c2ccccc2Br)C(O)(c2ccc(Br)cc2)C1 (configuration not stated)	none (no result: Statin myotox sup, esBAF inh)
COC(=O)c1ccc(NC(=O)Cc2ccc(F)cc2)cc1	none
Cc1cc(C)n(-c2nc3ccccc3c(=O)n2OCCOc2ccccc2)n1	Statin myotox sup 99.5 (no result: Wnt bcat act)
O=C(C[C@H]1CC[C@@H]2[C@H](COC[C@H](O)CN2Cc2ccc(Cl)cc2)O1)NCc1cccc(F)c1	none (no result: GAA850 FXN act, Wnt bcat act, MITF act)
CCc1ccc(NC(=O)CCc2nnc3ccc(N4CCCC4)nn23)cc1	none
C(=N\c1nccs1)/c1cccnc1	Statin myotox sup 111.9
C[C@@H]1CN([C@@H](C)CO)C(=O)c2cc(NS(=O)(=O)c3ccc(Cl)cc3)ccc2O[C@@H](C)CCCCO[C@@H]1CN(C)C(=O)Nc1cccc2ccccc12	Statin myotox sup 142.0 (no result: GAA850 FXN act, Wnt bcat act, MITF act)
CCOC(=O)CSC1=C(C#N)C(c2ccc3c(c2)OCO3)CC(=O)N1 (configuration not stated)	none (no result: Statin myotox sup)
C[C@@H]1CN([C@@H](C)CO)C(=O)Cc2cc(NS(=O)(=O)c3ccccc3)ccc2O[C@@H]1CN(C)Cc1ccc(Cl)c(Cl)c1	none (no result: GAA850 FXN act, Wnt bcat act, MITF act)
C[C@@H]1CN([C@@H](C)CO)C(=O)Cc2cc(NC(=O)CCCCCC(=O)Nc3ccccc3N)ccc2O[C@@H]1CN(C)Cc1ccc(Cl)c(Cl)c1	none (no result: GAA850 FXN act, Wnt bcat act, MITF act)
O=C(N[C@H]1CC[C@H](CCn2cc(C3(O)CCCC3)nn2)O[C@H]1CO)C1CCC1	none (no result: GAA850 FXN act, Wnt bcat act, MITF act)
Cc1cccc(NC(=O)c2cccc(NS(=O)(=O)c3ccc(Cl)cc3)c2)c1	Statin myotox sup 105
CCOC(=O)/C=C1\SCC(=O)N1CC(=O)Nc1ccc2c(c1)CCC2	Wnt bcat act 43.5
O=C(Nc1ccccc1)N1CCC(c2ccccc2)C1 (configuration not stated)	MITF act 105.5 (no result: Wnt bcat act)
COc1ccc(C2C(C(=O)OCC(=O)NC(C)(C)C)CCC(=O)N2c2ccc(C)cc2)cc1OC (configuration not stated)	none (no result: Wnt bcat act)
C=CCn1c(SCC(=O)NCC)nnc1-c1cc2c(s1)CCC(CC)C2 (configuration not stated)	esBAF inh 45.9
Cc1ccc(CCNC(=O)c2sc3nc4n(c(=O)c3c2C)CCC4)cc1	none
Cc1ccc(S(=O)(=O)N(C)CC(=O)Nc2cc(C)ccn2)cc1	Wnt bcat act 37.7, esBAF inh 66.0
CC(=O)Nc1ccc(NC(=O)c2nc(S(=O)(=O)Cc3ccccc3)ncc2Cl)cc1	none
COc1cccc(NC(=O)NC2CCCCCCC2)c1	MITF act 89.4
Cc1ccc(NC(=S)NC(=O)C2CCCC2)cc1C	MITF act 114 (no result: Statin myotox sup, esBAF inh)
COc1ccccc1-c1ccc(Nc2cccc(C(F)(F)F)c2)nn1	esBAF inh 45.5 (no result: Wnt bcat act)
COc1cccc(-c2nc(-c3ccncc3)no2)c1	Wnt bcat act 35 (no result: Statin myotox sup, esBAF inh)
Cc1c(NC(=O)c2cc(-c3ccc(Cl)c(Cl)c3)on2)c(=O)n(-c2ccccc2)n1C	none
CCN(CC)C(=O)COc1ccc(-c2ccccc2)cc1	esBAF inh 50.1 (no result: Wnt bcat act)
Cc1noc(C)c1NC(=O)Nc1ccc2c(c1)C(=O)N([C@@H](C)CO)C[C@H](C)[C@@H](CN(C)S(=O)(=O)c1ccccc1)OCCCC[C@@H](C)O2	none (no result: GAA850 FXN act, Wnt bcat act, Statin myotox sup, MITF act)
O=C(CSc1ccccn1)Nc1ccc2c(c1)CCC2	esBAF inh 76.6, MITF act 109.6 (no result: Wnt bcat act)
CC(=O)N1N=C(c2ccc(C)cc2)CC1c1ccc2c(c1)OCO2 (configuration not stated)	Wnt bcat act inconclusive, esBAF inh 100.2 (no result: MITF act)
COc1ccc(C(=O)C(OC(=O)c2ccccc2Cl)c2ccccc2)cc1 (configuration not stated)	none (no result: Wnt bcat act, Statin myotox sup, esBAF inh)
COc1cccc(CNc2cccc(C(F)(F)F)c2)c1O	none
COc1ccc(-c2noc(C3CCCN(C(=O)Nc4ccccc4)C3)n2)cc1 (configuration not stated)	esBAF inh 59
O=c1c2ccccc2nc(-c2ccc(Cl)cc2Cl)n1CCCn1ccnc1	Statin myotox sup 99.6 (no result: MITF act)
CCC(=O)N1C[C@@H](C)[C@H](OC)CN(C)C(=O)c2cc(NC(=O)C3CCCCC3)ccc2OC[C@@H]1C	none (no result: GAA850 FXN act, Wnt bcat act, MITF act)
O=C(Nc1ccccc1)c1cccc(N2C(=O)CCC2=O)c1	Statin myotox sup 97
CCOC(=O)N/N=C\c1ccccc1OC/C=C/c1ccccc1	Wnt bcat act 42, esBAF inh 46
CO[C@H]1CN(C)C(=O)c2ccc(NS(=O)(=O)c3ccccc3)cc2OC[C@@H](C)N(C)C[C@H]1C	none (no result: GAA850 FXN act, Wnt bcat act, MITF act)
CC(C)NC(=O)Nc1ccc2c(c1)C(=O)N([C@H](C)CO)C[C@H](C)[C@H](CN(C)Cc1ccc(-c3ccccc3)cc1)O2	none (no result: GAA850 FXN act, Wnt bcat act, MITF act)
COc1ccc(N(C(=O)c2ccco2)S(=O)(=O)c2cc(OC)ccc2OC)cc1	Statin myotox sup 103.8 (no result: Wnt bcat act)
CSc1cc(-c2ccc(Cl)cc2)c(C(=O)NC(C)C)s1	Statin myotox sup 130.5 (no result: MITF act)
O=C(c1ccncc1)N1C[C@@H]2[C@H](c3ccccc31)[C@@H](CO)N2C(=O)Nc1ccc(F)cc1	none (no result: GAA850 FXN act, Wnt bcat act, MITF act)
COc1ccccc1NC(=O)c1cc2ccccc2o1	esBAF inh 72 (no result: Wnt bcat act)
Cc1ccnc(NC(=S)NC(=O)c2cncc(Br)c2)c1	none (no result: Statin myotox sup, esBAF inh)
COc1ccc(CCn2cnc3c([nH]c4ccccc43)c2=O)cc1	none (no result: Statin myotox sup, esBAF inh)
Cc1ccc(NC(=O)c2cnc3ccccc3n2)cc1C	Wnt bcat act 42.4 (no result: MITF act)
Nc1c(C(=O)Nc2ccc3c(c2)OCCO3)nnn1Cc1ccc(Cl)cc1	Wnt bcat act 44, esBAF inh 114, MITF act 130
CC1(C)Cc2c(c(N3CCOCC3)nc3sc(C(N)=O)c(N)c23)CO1	none (no result: Statin myotox sup, esBAF inh)
CC(NC(=O)c1noc2c1CCCCC2)c1ccccc1 (configuration not stated)	esBAF inh 44.8
CN1CCN(S(=O)(=O)c2ccc(NN)nc2)CC1	Wnt bcat act 57.0
COc1ccc(-c2cnc3c(c2)C(=O)N([C@H](C)CO)C[C@@H](C)[C@@H](CN(C)Cc2ccc(C(=O)O)cc2)O3)cc1	none (no result: GAA850 FXN act, Wnt bcat act, MITF act)
O=C(/C=C/c1ccccc1)Nc1cccc(C(=O)NCCCc2ccccc2)c1	esBAF inh 43
Cc1nn(C(=O)c2ccco2)c(C)c1Sc1ccc(Cl)cc1	none (no result: Statin myotox sup, esBAF inh)
CN1CCN(S(=O)(=O)c2ccc(Cl)cc2)CC1	none
COc1ccc(CN(C(=O)c2cc3ccccc3oc2=O)C2CCS(=O)(=O)C2)cc1 (configuration not stated)	none (no result: Statin myotox sup, esBAF inh, MITF act)
C[C@H]1CN([C@@H](C)CO)C(=O)c2cc(NC(=O)NC3CCCCC3)ccc2O[C@H]1CN(C)S(=O)(=O)c1ccccc1	none (no result: GAA850 FXN act, Wnt bcat act, MITF act)
O=C(Nc1nc(-c2ccccn2)cs1)C1CC1	esBAF inh 45.8
CN1C(=O)c2cc(NC(=O)C3CC3)ccc2OC[C@@H]2O[C@H](CC(=O)NCc3cccc(F)c3)CC[C@@H]21	none (no result: GAA850 FXN act, Wnt bcat act, MITF act)
Fc1ccc(-n2nnc(-c3cccnc3)n2)cc1	Wnt bcat act 31.8, esBAF inh 62.3
